The structures appear in SMILES notation. Screen size: about 94,000 compounds; about 4,000 (4.3%) were called active. Where a call stands in place of a potency, no number is given. Not shown: some 29% with an inconclusive outcome. Calls come from the whole dose curve; as a rule, active = well fitted inhibition curve with a large enough effect; inconclusive = small, poorly fitted or top-dose-only effect; inactive = no such curve, though single readings can be large or run the other way. The sample as a whole holds a higher share of actives than the screen did.
Potency is the fitted concentration of half-maximal effect.

A short description of this test: Cytotoxic Profiling in NIH 3T3 Cell Line of Diverse Libraries Using Quantitative High-Throughput Screening. Note: nearly all actives have a fitted effect of over 55% in size. The following applies: NIH 3T3 viability, CellTiter-Glo ATP luminescence, 48-72 h; series mostly up to 96.7 µM. An outline of the steps:
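Cytotoxicity was measured by CellTiter-Glo ATP luminescence after 48 or 72 h compound exposure at 37 °C. Mouse NIH 3T3 fibroblasts were seeded at 400 cells/well and dosed by 23 nL pin transfer.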
(In general: ATP-based viability assays read luminescence as a measure of living cells.)
On to `COC1CN(C2CCN(C(=O)C3CCC3)CC2)C12CCOCC2` (configuration not stated), for which the Potency entry was “inactive”.

Turning to `Cc1ccnc(N2CC[C@@H]3[C@@H](CCC(=O)N3CCc3ccccn3)C2)n1`, the Potency result is “inactive”.

Regarding `O=C(C1CCCC1)N1C[C@@H](CO)[C@H](c2ccncc2)C1`, the Potency entry is “inactive”.

Regarding `c1cncc(-c2noc(C3CCCN(Cc4cc5n(n4)CCNC5)C3)n2)c1` (configuration not stated), the Potency result is “inactive”.

For the compound `CCOc1ccc(NC(=O)C2CN(S(C)(=O)=O)CC23CCCCC3)cc1` (configuration not stated), the Potency entry is “inactive”.

For the compound `CC1=C[C@@H](CNC2CCN(C)CC2)[C@H](C(C)C)C[C@H]1Cc1nc2ccccc2[nH]1`, the Potency was 35.5 µM (active).

Turning to `COc1ccccc1-n1c(=O)c(C(=O)N2CCN([S+](C)(=O)[O-])CC2)nc2cccnc21`, the Potency entry was “inactive”.

For `O=C(c1cn2cc(Cl)ccc2n1)N1CCc2nc(-c3ccccc3)[nH]c2C1`, the Potency result is “inactive”.

Turning to `COc1cccc(NC(=O)c2c(OC)cc(=O)n3c2CCCC3)c1`, the Potency result was “inactive”.

With `COc1ccccc1CN1C(=O)COC[C@@H]1[C@H](O)c1ccc(NC(=O)c2ccc(C#N)cc2)cc1`, the Potency is 44.7 µM (active).

`O=C(NCCc1ccccn1)c1ccc2c(c1)OCCN(c1ccccc1)C2`: the Potency entry is “inactive”.

In the case of `CN(C)C[C@@H]1CN(C2CCOCC2)C[C@H]1NC(=O)c1ccco1`, the Potency result is “inactive”.

Consider `Cc1ncnc(N2CCC(Oc3ccc4ccccc4c3)(C(=O)O)CC2)c1C`, for which the Potency result is “inactive”.

In the case of `CCOc1cc(C)c(CN2C[C@@H](CN(C)C)C[C@H](CO)C2)cc1C(C)C`, the Potency was 31.6 µM (active).

As to `COc1ccc(-c2ccc(C(=O)NCc3ccc(F)cc3)cc2)nn1`, the Potency entry was “inactive”.

With `c1ccc(CO[C@@H]2CO[C@H]3[C@@H]2OC[C@@H]3n2nnnc2SCc2ccco2)cc1`, the Potency is 89.1 µM (active).

On to `COc1ccc(C2Cn3cnc(-c4nc(-c5ccc(OC)cc5OC)no4)c3CO2)cc1` (configuration not stated), for which the Potency was 20 µM (active).

Take `COCCNc1ncnc2c1CN(C1CCCNCC1)C(=O)CN2C` (configuration not stated): the Potency result is “inactive”.

With `CN(C)c1ccc(CN2CCOC[C@H]2c2ncc(-c3cccc(F)c3)[nH]2)cc1`, the Potency entry is “inactive”.

As for `COCC(=O)NCCC1CCN(C(=O)Nc2cc(F)cc(F)c2)CC1`, the Potency entry was “inactive”.

Take `Cc1cccc(-c2cccc(CN3CCC(NC(=O)Cc4ccc(F)cc4)CC3)c2)c1`: the Potency was 28.2 µM (active).

For the compound `Cc1n[nH]c(C)c1CCC(=O)N1CCCC(c2ccc(C(=O)O)cc2)C1` (configuration not stated), the Potency entry was “inactive”.

With `Cn1ncc2c(C(=O)NCC(F)(F)F)cc(-c3ccc(C(F)(F)F)cc3)nc21`, the Potency entry is “inactive”.

Consider `COc1ccccc1-c1ccc(C(=O)N2CCC(C(=O)NC3CC3)CC2)cc1`, for which the Potency result was “inactive”.

Regarding `Cc1ccc(NC(=O)N[C@@H]2C=C(C(=O)NCCC(N)=O)C[C@@H](O)[C@@H]2O)cc1`, the Potency result was “inactive”.

Consider `COc1ccc(NC(=O)[C@@H]2C[C@@H](c3ccc(F)cc3)N(CCOc3ccccc3)C2)cn1`, for which the Potency is 44.7 µM (active).

For `CCNC(=O)N[C@H]1[C@H](O)[C@@H](N(C)CCc2ccccn2)[C@@H]2OC[C@H]1O2`, the Potency entry is “inactive”.

Take `CC1=C[C@@H](CN(C)CCc2ccccn2)[C@H](C(C)C)C[C@H]1Cc1nnc(-c2ccccc2F)o1`: the Potency was 35.5 µM (active).

For the compound `O=C1NCc2ccccc2CC12CCN(Cc1ccc(O)cc1)CC2`, the Potency entry was “inactive”.

As for `O=C(Nc1ccc(Oc2ccccc2)cc1)O[C@@H]1CO[C@H]2[C@@H]1OC[C@@H]2NCC1CC1`, the Potency entry was “inactive”.

With `O=C(NC1CCCc2c1[nH]c1ccc(F)cc21)c1ccccn1` (configuration not stated), the Potency entry is “inactive”.

Take `O=C(Cc1cccc(F)c1)Nc1cnc(-c2cccnc2)nc1`: the Potency entry is “inactive”.

For the compound `CCn1ccnc1CN(C)C1CCCN(CCc2ccccc2)C1` (configuration not stated), the Potency result is “inactive”.

On to `COc1ccc2ccc(OCc3nc(C(=O)N4CCC(=O)NCC4C)co3)cc2c1` (configuration not stated), for which the Potency entry is “inactive”.

`COc1ccc(CNC(=O)[C@H]2O[C@H](CCN3CCN(C)CC3)CC[C@@H]2O)cc1`: the Potency result is “inactive”.

Regarding `CCOc1ccccc1CN1CCN(C2CCN(C(C)C)CC2)C(CCO)C1` (configuration not stated), the Potency result is “inactive”.

For the compound `COC(=O)N1CCN(C(=O)c2cccc(-c3cccc(OC)c3)c2)CC1`, the Potency result was “inactive”.

Regarding `O=C(Cc1ccc(F)cc1)NC1CCN(c2cn[nH]c(=O)c2)CC1`, the Potency result was “inactive”.

Consider `COc1ccc(C2Cn3cnc(C(=O)N4CCC(C(=O)NC5CCCC5)CC4)c3CO2)cc1` (configuration not stated), for which the Potency result is “inactive”.

With `CCOCCOC1CCN(C(=O)NCc2ccc(F)cc2)CC1`, the Potency result is “inactive”.

For the compound `COc1ccccc1NC(=O)Cn1c(C)cc2nc3n(c(=O)c21)CCC3`, the Potency result was “inactive”.

`CC1=C[C@@H](CNC(C)C)[C@H](C(C)C)C[C@H]1Cc1nnc(-c2ccc(N(C)C)cc2)o1`: the Potency was 31.6 µM (active).

`COCCNC(=O)C1CCCN(Cc2cccc(-c3cccs3)c2)C1` (configuration not stated): the Potency result was “inactive”.

Take `Cc1cn2nc(C(=O)Nc3ccc(F)cc3F)cc2c(N(C)Cc2ccccc2)n1`: the Potency entry is “inactive”.

For the compound `O=C(Cn1nc2c(cc1=O)CCCC2)NC1CCCc2c1[nH]c1c(Cl)cccc21` (configuration not stated), the Potency result is “inactive”.

Consider `CN1C[C@@H](NC(=O)c2ccc(C#N)cc2)C[C@H]1c1nc(-c2ccc(OC(F)(F)F)cc2)no1`, for which the Potency was 39.8 µM (active).

Take `CCN1c2cc(C(=O)NCc3cccc(F)c3)ccc2C(=O)N2CCCCCC21` (configuration not stated): the Potency entry was “inactive”.

Regarding `COc1ccc(N2Cc3c(NCc4cccs4)ncnc3N(C)CC2=O)cc1`, the Potency entry was “inactive”.

On to `O=C(Cc1ccccc1)NC1CCCc2c1[nH]c1c(Cl)cccc21` (configuration not stated), for which the Potency is 35.5 µM (active).

For the compound `O=C(c1cccnc1)N1CCC(Cc2nc(C3CCOCC3)no2)CC1`, the Potency entry is “inactive”.

On to `CC(=O)N1CCC(NC[C@H]2O[C@H](Cc3cc(-c4cccc(O)c4)on3)CC[C@@H]2O)CC1`, for which the Potency result is “inactive”.

`COc1ccccc1-c1onc(C)c1C(=O)NCc1ccc(Cl)cc1`: the Potency result is “inactive”.

On to `Cc1noc(C)c1S(=O)(=O)NCC1Cn2cccc2C(=O)N1C` (configuration not stated), for which the Potency result is “inactive”.

Regarding `Cc1cc(C2CCCN2C(=O)c2ccccc2)on1` (configuration not stated), the Potency entry is “inactive”.

Take `Cc1ccc(C2Cn3nnc(-c4noc(-c5ccccc5C)n4)c3CO2)cc1` (configuration not stated): the Potency entry was “inactive”.

For the compound `O=C(NCc1cccc(F)c1)C1CN(c2ccccc2)C(=O)N1` (configuration not stated), the Potency result was “inactive”.

With `O=C(CCC1CCCN(S(=O)(=O)c2ccc(F)cc2)C1)NC1CCS(=O)(=O)C1` (configuration not stated), the Potency result was “inactive”.

With `CC(=O)N1CCC[C@@H]1C(=O)N1CCC(N2CCOC2=O)CC1`, the Potency result is “inactive”.

As for `Cc1ccc(S(=O)(=O)N2C[C@@H](F)C[C@H]2C(=O)N2CCCCC2)cc1Cl`, the Potency entry is “inactive”.

`O=C(Nc1cccc(F)c1)c1cc2n(n1)CC(c1ccc(Cl)cc1)OC2` (configuration not stated): the Potency entry is “inactive”.

As for `CCn1nc(CNC(=O)C2CCC(=O)N(C3CCCC3)C2)c2ccccc21` (configuration not stated), the Potency entry is “inactive”.

Regarding `CC(=O)c1ccc(NC(=O)N2CCc3c(nc(-c4ccc(F)cc4)[nH]c3=O)C2)cc1`, the Potency result is “inactive”.

Source of the values: PubChem BioAssay AID1345082 (National Center for Advancing Translational Sciences (NCATS), 2018).
